Legend:
[1] = biological target: T1, Mitogen-activated protein kinase kinase kinase 7 (Homo sapiens) (UniProt O43318); conditions: at 10 µM
T1 sequence (whole entry): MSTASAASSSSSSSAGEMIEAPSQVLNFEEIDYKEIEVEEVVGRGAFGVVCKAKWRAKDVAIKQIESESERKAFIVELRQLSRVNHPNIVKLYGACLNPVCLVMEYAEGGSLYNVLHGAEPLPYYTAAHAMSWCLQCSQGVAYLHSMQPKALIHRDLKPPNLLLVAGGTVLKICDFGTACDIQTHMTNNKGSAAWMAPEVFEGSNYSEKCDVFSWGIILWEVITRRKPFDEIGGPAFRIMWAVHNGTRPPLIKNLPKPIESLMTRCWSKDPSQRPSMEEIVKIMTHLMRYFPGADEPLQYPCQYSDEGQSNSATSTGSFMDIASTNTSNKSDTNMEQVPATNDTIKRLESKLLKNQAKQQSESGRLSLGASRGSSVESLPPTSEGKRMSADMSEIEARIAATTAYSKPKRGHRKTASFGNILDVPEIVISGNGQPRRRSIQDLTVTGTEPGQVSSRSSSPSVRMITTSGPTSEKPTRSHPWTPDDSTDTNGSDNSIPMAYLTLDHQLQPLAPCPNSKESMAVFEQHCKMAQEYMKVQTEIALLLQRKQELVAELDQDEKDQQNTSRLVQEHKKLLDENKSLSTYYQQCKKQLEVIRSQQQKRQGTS

[2] = biological target: T2, Serine/threonine-protein kinase TAO2 (Homo sapiens) (UniProt Q9UL54); conditions: at 10 µM
T2 sequence (whole entry): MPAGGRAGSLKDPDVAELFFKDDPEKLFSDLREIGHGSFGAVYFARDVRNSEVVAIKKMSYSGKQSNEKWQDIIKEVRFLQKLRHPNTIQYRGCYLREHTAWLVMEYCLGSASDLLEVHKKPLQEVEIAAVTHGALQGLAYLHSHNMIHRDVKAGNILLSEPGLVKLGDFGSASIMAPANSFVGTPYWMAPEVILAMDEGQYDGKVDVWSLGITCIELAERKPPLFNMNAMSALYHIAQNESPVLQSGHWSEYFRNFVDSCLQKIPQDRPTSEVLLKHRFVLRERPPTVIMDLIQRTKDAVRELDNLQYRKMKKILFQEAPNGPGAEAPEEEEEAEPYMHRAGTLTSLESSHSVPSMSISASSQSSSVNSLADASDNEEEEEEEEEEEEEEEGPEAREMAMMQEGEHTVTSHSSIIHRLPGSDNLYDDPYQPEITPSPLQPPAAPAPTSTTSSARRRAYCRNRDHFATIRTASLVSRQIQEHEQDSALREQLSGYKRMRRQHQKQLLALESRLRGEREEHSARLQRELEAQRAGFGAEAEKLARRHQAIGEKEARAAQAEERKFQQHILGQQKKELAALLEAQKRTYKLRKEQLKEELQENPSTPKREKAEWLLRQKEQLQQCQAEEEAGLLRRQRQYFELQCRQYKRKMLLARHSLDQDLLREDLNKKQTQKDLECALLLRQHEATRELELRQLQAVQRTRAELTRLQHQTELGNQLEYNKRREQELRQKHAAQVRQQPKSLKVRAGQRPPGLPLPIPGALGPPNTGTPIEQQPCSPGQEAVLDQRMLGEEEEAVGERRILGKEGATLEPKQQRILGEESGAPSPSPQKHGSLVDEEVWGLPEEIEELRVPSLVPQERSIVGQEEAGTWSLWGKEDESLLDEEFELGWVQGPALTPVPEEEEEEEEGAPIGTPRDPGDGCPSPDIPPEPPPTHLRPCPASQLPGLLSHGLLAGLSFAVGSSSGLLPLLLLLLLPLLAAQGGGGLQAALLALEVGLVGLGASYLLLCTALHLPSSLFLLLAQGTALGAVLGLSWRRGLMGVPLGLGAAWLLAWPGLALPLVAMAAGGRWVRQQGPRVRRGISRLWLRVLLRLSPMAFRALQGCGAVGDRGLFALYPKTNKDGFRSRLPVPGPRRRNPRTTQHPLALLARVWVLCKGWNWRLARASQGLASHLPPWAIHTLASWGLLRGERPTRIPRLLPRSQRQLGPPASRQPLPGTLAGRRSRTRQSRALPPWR

[3] = biological target: T3, Serine/threonine-protein kinase TBK1 (Homo sapiens) (UniProt Q9UHD2); conditions: at 10 µM
T3 sequence (whole entry): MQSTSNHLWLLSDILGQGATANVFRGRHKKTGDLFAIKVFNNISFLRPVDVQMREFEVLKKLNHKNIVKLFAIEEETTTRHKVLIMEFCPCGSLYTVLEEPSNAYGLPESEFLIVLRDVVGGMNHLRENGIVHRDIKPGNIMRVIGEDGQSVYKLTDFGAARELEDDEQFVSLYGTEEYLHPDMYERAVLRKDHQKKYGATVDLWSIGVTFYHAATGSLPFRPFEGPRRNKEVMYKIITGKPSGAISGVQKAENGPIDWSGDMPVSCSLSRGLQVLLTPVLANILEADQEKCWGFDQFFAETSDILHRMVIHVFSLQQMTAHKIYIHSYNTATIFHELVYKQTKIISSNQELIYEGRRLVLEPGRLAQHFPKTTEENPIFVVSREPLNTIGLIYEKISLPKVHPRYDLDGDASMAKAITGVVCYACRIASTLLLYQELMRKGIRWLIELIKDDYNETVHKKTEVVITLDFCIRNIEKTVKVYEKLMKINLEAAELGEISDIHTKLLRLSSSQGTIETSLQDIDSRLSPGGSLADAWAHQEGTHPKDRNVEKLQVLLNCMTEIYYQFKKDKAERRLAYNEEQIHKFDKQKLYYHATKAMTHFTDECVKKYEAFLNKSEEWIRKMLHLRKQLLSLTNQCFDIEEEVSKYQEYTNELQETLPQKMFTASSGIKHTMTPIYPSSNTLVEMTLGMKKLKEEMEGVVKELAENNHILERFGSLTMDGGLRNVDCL

[4] = biological target: T4, Inhibitor of nuclear factor kappa-B kinase subunit alpha (Homo sapiens) (UniProt O15111); conditions: at 1 µM
T4 sequence (whole entry): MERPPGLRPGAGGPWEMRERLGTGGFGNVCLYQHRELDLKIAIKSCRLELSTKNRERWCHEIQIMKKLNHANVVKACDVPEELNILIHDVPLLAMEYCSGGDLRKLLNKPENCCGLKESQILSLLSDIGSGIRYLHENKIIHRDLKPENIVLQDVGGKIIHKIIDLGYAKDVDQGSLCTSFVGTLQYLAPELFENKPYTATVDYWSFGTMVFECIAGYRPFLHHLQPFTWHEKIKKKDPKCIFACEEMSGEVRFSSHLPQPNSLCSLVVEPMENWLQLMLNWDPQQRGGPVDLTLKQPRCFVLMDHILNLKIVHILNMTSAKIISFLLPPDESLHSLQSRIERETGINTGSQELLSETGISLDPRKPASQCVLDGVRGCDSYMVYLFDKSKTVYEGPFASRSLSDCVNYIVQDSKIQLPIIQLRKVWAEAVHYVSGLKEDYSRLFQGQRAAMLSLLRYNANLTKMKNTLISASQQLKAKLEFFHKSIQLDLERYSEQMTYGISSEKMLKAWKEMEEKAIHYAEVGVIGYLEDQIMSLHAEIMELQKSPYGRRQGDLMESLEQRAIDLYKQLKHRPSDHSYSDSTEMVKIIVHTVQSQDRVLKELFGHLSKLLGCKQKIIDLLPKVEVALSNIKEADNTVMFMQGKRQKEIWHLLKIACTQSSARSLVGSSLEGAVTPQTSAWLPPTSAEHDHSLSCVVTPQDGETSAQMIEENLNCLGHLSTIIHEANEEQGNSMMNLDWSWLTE

[5] = biological target: T5, Inhibitor of nuclear factor kappa-B kinase subunit beta (Homo sapiens) (UniProt O14920); conditions: at 1 µM
T5 sequence (whole entry): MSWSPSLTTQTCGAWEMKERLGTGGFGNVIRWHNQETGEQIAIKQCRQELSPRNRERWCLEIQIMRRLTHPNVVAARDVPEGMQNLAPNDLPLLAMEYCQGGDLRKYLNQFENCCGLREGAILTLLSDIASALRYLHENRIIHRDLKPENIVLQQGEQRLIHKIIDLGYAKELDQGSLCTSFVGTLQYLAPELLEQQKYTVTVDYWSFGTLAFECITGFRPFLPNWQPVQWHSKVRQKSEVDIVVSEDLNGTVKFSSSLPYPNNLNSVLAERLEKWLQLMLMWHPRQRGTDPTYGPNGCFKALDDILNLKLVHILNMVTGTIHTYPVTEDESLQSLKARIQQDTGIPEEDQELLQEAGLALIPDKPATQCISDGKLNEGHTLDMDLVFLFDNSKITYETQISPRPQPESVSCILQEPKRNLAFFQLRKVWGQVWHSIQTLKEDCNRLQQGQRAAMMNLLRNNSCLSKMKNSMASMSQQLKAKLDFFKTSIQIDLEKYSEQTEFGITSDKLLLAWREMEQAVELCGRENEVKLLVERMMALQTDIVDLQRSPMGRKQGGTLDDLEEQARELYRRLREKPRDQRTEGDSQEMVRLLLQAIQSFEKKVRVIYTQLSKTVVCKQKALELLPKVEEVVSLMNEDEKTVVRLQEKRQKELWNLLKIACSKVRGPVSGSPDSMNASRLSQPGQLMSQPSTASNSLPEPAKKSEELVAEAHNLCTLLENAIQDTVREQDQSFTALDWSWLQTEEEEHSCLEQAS

[6] = biological target: T3, Serine/threonine-protein kinase TBK1 (Homo sapiens); conditions: at 1 µM
[7] = biological target: T4, Inhibitor of nuclear factor kappa-B kinase subunit alpha (Homo sapiens); conditions: at 10 µM
[8] = biological target: T6, Serine/threonine-protein kinase TAO1 (Homo sapiens) (UniProt Q7L7X3); conditions: at 1 µM
T6 sequence (whole entry): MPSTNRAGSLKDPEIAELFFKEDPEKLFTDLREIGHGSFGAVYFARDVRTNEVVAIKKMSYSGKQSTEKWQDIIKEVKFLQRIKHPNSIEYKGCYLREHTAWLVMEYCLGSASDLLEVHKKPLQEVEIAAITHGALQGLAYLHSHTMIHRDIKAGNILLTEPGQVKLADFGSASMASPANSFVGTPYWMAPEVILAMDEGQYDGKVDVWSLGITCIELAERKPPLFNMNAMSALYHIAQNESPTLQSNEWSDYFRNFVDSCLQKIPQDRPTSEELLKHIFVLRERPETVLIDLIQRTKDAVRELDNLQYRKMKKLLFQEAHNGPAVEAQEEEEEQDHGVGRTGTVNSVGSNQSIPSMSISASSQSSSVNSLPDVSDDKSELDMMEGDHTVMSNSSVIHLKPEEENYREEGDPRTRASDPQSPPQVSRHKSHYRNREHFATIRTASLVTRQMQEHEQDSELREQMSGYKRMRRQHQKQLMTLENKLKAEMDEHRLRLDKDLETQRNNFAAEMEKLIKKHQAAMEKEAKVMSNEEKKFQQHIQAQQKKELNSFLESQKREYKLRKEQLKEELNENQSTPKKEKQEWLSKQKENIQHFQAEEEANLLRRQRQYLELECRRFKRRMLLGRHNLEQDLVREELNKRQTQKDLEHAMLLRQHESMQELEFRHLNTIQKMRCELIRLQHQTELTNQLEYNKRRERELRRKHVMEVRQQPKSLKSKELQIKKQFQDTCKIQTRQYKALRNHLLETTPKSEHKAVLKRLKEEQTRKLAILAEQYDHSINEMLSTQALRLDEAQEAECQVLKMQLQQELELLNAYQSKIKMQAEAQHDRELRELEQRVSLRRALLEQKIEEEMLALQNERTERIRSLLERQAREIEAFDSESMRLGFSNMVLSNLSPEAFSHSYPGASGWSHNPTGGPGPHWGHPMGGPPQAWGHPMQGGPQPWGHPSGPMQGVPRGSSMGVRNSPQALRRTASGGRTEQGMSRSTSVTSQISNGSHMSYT

[9] = biological target: T6, Serine/threonine-protein kinase TAO1 (Homo sapiens); conditions: at 10 µM
[10] = biological target: T2, Serine/threonine-protein kinase TAO2 (Homo sapiens); conditions: at 1 µM

Row | Structure (SMILES) | residual activity [1] [%] | residual activity [2] [%] | residual activity [3] [%] | residual activity [4] [%] | residual activity [5] [%] | residual activity [6] [%] | residual activity [7] [%] | residual activity [8] [%] | residual activity [9] [%] | residual activity [10] [%]
1 | Nc1nccc(-c2c(-c3ccc(F)cc3)ncn2C2CCNCC2)n1 | 79 | 80 | 69 | 120 | 116 | – | – | – | – | –
2 | NC(=O)c1cccc(-c2cc(Nc3ccc(OC(F)(F)F)cc3)ncn2)c1 | 95 | – | 79 | 128 | – | 98 | 149 | – | – | –
3 | NC(=O)c1ccc(-c2nc(-c3ccc4c(c3)OCCO4)c(-c3ccccn3)[nH]2)cc1 | – | 93 | 72 | – | – | 83 | – | 96 | 80 | 100

From ChEMBL document CHEMBL2218924, “A broad activity screen in support of a chemogenomic map for kinase signalling research and drug discovery” (Biochem J, 2013)
